S2 tox = Viability Counterscreen for Primary qHTS for Inhibitors of ATXN expression; Potency, µM (series often up to 56.7 µM), actives largely listed as cytotoxic; S2 cells (HEK-293 line with an ATXN2-luciferase reporter) viability, CellTiter-Fluor protease fluorescence, 24 h; 400,000 tested, 0.49% active; further: nearly all actives have a fitted effect of over 40% in size
HepG2 viability = qHTS for Inhibitors of TGF-b: Cytotox Counterscreen | 410,000 tested, 0.76% active | HepG2 CAGA-GFP viability, ATP luminescence, 18 h | Potency, µM (top dose mostly 46.1 µM), usual class: cytotoxic
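CellTiter-Glo luminescence gave cytotoxicity after 18 hours at 37 degrees C. The cells were HepG2 CAGA-GFP in 1% FBS DMEM, stimulated with 500 pg/mL TGF-beta after compound addition. %Activity was normalised to no-cell wells (complete cell-killing) and DMSO (no toxicity), and curves were fitted and classified.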
ATXN2 expr inh = Primary qHTS for Inhibitors of ATXN expression | HEK-293 ATXN2-luciferase reporter, luminescence, 24 h | Potency, µM (top dose mostly 57 µM), actives largely listed as inhibitors | 360,000 tested, 0.72% active | AID 1745845, 2022; further: nearly all actives have a fitted effect of over 55% in size
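qHTS (up to 57 uM final) was run with 24 h compound exposure of reporter cells at 37 °C. Each well was multiplexed: SteadyGlo luminescence measured ATXN2-luciferase expression after a fluorogenic Gly-Phe-AFC viability readout (25 uM final).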
TDP1 cell noCPT = qHTS for Inhibitors of human tyrosyl-DNA phosphodiesterase 1 (TDP1): qHTS in cells in absence of CPT; DT40 Tdp1-/- hTDP1 cells, no CPT, ATP luminescence, 48 h; Potency, µM (doses to about 46.2 µM), hits mostly inhibitors; 420,000 tested, 15% active; AID 686978, 2013; further: nearly all actives have a fitted effect of over 55% in size
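Camptothecin absent (DMSO only). Human TDP1-complemented DT40 knockout cells, 400 cells/well, 37 °C for minimum 48 hr; ATP measured via CellTiter-Glo, 30 min dark incubation, luminescence.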
TGFb SMAD3 inh = qHTS for Inhibitors of TGF-b | 410,000 tested, 1.2% active | HepG2 CAGA-GFP TGF-b/SMAD3 reporter, GFP fluorescence, 18 h; TGF-beta stimulated, 500 pg/mL final | Potency, µM (doses to about 46.1 µM), hits mostly inhibitors; further: nearly all actives have a fitted effect of over 65% in size
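First, reporter cells (HEPG2 CAGA-GFP) rested 2 h at 37 degrees C. Next, compounds were pinned in and TGF-beta added to 500 pg/mL final. After 18 h, GFP was imaged per cell and summed per well.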
DT40 TDP1 CPT = qHTS for Inhibitors of human tyrosyl-DNA phosphodiesterase 1 (TDP1): qHTS in cells in presence of CPT; chicken DT40 Tdp1-/-;hTDP1 cells + 20 nM CPT, ATP luminescence, 48 h; 420,000 tested, 12% active; AID 686979, 2013; Potency, µM (top dose mostly 46.2 µM), hits mostly inhibitors; further: nearly all actives have a fitted effect of over 55% in size
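Cell growth measured by CellTiter-Glo luminescence after a minimum 48 h, 37 C compound exposure with 20 nM CPT in Tdp1-knockout DT40 cells stably expressing hTDP1, seeded 400/well; qHTS titration format.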
Of the large screens only hits and unclear results are named; the others gave an inactive call. This is a sample that favours compounds with a hit; in the whole collection about 17% have one here. The call rests on the fitted dose curve; in most records, active means well fitted curve in the direction sought with a large enough effect; inconclusive means small, poorly fitted or top-dose-only effect, or another doubt; inactive means no such curve, though single readings can be large; an effect the other way counts as inactive or inconclusive.

Cc1ccc2nc(SCC(=O)N3CCOc4ccc(CN5C[C@@H](C)O[C@@H](C)C5)cc4C3)[nH]c2c1	TDP1 cell noCPT inconclusive (no result: HepG2 viability, ATXN2 expr inh, TGFb SMAD3 inh)
O=c1[nH]c2cc3ccccc3cc2nc1-c1nnnn1C1CCCC1	S2 tox inconclusive, TDP1 cell noCPT 3.66µM, DT40 TDP1 CPT 5.17µM (no result: HepG2 viability, TGFb SMAD3 inh)
COc1ccc(C(CC(=O)NCc2ccccc2Cl)N2Cc3ccccc3C2=O)cc1OC (centres undefined)	TDP1 cell noCPT inconclusive
CCN1CCCC1CNC(=O)c1cnn(-c2nccc(-c3cccs3)n2)c1C(C)C (centres undefined)	TDP1 cell noCPT inconclusive, DT40 TDP1 CPT inconclusive (no result: HepG2 viability, ATXN2 expr inh, TGFb SMAD3 inh)
CC(C)CN(C(=O)CCCOc1ccc(Cl)cc1Cl)c1c(N)n(Cc2ccccc2)c(=O)[nH]c1=O	TDP1 cell noCPT 26µM, TGFb SMAD3 inh inconclusive, DT40 TDP1 CPT inconclusive
Cc1nc2ccccc2c(=O)n1-c1ccc(NC(=O)c2ccccc2[N+](=O)[O-])cc1	S2 tox inconclusive, ATXN2 expr inh inconclusive, TDP1 cell noCPT 23µM, DT40 TDP1 CPT inconclusive
CCN(Cc1cnn(C)c1)Cc1nc(Cc2ccccc2Cl)no1	S2 tox inconclusive
CCNc1nc(C#N)nc(NCC)n1	none (no result: S2 tox, ATXN2 expr inh)
O=c1c2ccccc2ncn1Cc1ccc(Cl)c(Cl)c1	S2 tox inconclusive
O=C(c1ccc(F)cc1)N1CCC(c2nc3ccccc3s2)CC1	S2 tox inconclusive, TDP1 cell noCPT inconclusive, TGFb SMAD3 inh inconclusive
CCc1cccc(CC)c1NC(=O)C(CC)n1nc(C)n2c(cc3cc(C)ccc32)c1=O (centres undefined)	TDP1 cell noCPT 21µM, DT40 TDP1 CPT inconclusive
Cc1c(C(=O)NCc2cccnc2)oc2ccc(S(=O)(=O)N3CCCCC3)cc12	TDP1 cell noCPT 14µM, DT40 TDP1 CPT 10µM
COc1ccc(-c2noc(CSc3nnc(-c4ccncc4)n3-c3ccc(C)cc3)n2)cc1OC	DT40 TDP1 CPT 16µM
CCCC(=O)Nc1ccc2c(c1)c1ccccc1n2CC	TDP1 cell noCPT inconclusive, DT40 TDP1 CPT inconclusive
Cc1ccc(CN2CCSc3ccc(C(=O)N4CCN(c5cccc(C)c5C)CC4)cc32)cc1	S2 tox inconclusive, TDP1 cell noCPT 5.17µM, DT40 TDP1 CPT 8.2µM
CCOC(=O)C1=C(CN2CCC(C)CC2)NC(=O)NC1c1ccc(OC(C)C)cc1 (centres undefined)	S2 tox inconclusive, TDP1 cell noCPT inconclusive, TGFb SMAD3 inh inconclusive, DT40 TDP1 CPT 23µM
Cc1nc(C)c(-c2csc(Nc3ccc(N)cc3)n2)s1	TDP1 cell noCPT 16µM, DT40 TDP1 CPT inconclusive (no result: ATXN2 expr inh)
COc1ccc(N(CC(=O)Nc2cc(C)ccc2C)S(=O)(=O)c2ccccc2[N+](=O)[O-])c(OC)c1	TDP1 cell noCPT 12µM, DT40 TDP1 CPT inconclusive
CCOc1ccc(C(=O)NC(=S)Nc2ccc(N3CCC(C)CC3)cc2)cc1[N+](=O)[O-]	TDP1 cell noCPT 11.6µM, DT40 TDP1 CPT inconclusive
COC(=O)c1ccc(OCC2NCCc3cc(OC)c(OC)cc32)cc1 (centres undefined)	TDP1 cell noCPT inconclusive, DT40 TDP1 CPT inconclusive (no result: ATXN2 expr inh)
O=[N+]([O-])c1cccc(CN2CCC(Cc3ccccc3)CC2)c1	DT40 TDP1 CPT 23µM
O=C(/C=C/c1ccc(-c2ccccc2[N+](=O)[O-])o1)c1ccc(Br)cc1	ATXN2 expr inh inconclusive, TDP1 cell noCPT 16µM, DT40 TDP1 CPT inconclusive
O=[N+]([O-])c1ccc(CN2CC(N3CCC(Cc4ccccc4)CC3)CS2(=O)=O)cc1 (centres undefined)	S2 tox inconclusive, TDP1 cell noCPT 16µM, TGFb SMAD3 inh inconclusive, DT40 TDP1 CPT 16µM
NC1=NC(=O)C(c2ccccc2)(c2ccccc2)S1	TDP1 cell noCPT inconclusive
CC1CCN(Cc2cc(=O)oc3ccc(C(C)C)cc23)CC1	TDP1 cell noCPT inconclusive, DT40 TDP1 CPT 25.9µM
O=C(NC1CCCCC1)C(c1ccccn1)N(C(=O)c1csnn1)C1CC1 (centres undefined)	TDP1 cell noCPT inconclusive
CCOc1ccc(Nc2nc(Nc3ccc(OCC)cc3)nc(N3CCOCC3)n2)cc1	none (no result: S2 tox, ATXN2 expr inh)
COC(=O)/C(=C(O)\C=C\c1ccccc1[N+](=O)[O-])c1nc2ccccc2[nH]1	TDP1 cell noCPT 15µM, DT40 TDP1 CPT 12µM
